For six compounds, inhibition results are on record in ChEMBL document CHEMBL1961873, “Compounds: GSK PKIS; Assays: Nanosyn kinase panel” (2012).

The target in test [1] is T1, 3-phosphoinositide-dependent protein kinase 1 (Homo sapiens) (UniProt O15530).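 Further: values are mean inhibition of PDK1.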
T1 sequence (whole entry): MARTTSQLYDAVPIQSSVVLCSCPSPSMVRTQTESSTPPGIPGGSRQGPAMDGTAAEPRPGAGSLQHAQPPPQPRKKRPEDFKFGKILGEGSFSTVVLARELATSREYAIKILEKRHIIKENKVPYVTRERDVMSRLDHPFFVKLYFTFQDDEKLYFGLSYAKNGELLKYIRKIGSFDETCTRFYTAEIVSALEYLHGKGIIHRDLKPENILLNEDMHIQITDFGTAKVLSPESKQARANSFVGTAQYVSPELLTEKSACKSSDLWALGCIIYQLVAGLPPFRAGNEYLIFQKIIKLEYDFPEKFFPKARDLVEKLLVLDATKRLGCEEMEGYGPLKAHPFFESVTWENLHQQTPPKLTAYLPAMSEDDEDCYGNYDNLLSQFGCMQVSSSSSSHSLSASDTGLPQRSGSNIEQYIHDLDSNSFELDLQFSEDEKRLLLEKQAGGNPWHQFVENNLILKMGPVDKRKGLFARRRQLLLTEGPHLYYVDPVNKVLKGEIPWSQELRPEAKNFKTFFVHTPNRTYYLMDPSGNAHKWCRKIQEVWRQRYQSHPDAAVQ
As to conditions: at 0.1 µM.

For test [2], the target named is cAMP-dependent protein kinase catalytic subunit alpha (Homo sapiens) (UniProt P17612). As to conditions: at 0.1 µM.
Test [3] has the same target. As to conditions: at 1 µM.
Test [4] addresses Protein kinase C alpha type (Homo sapiens) (UniProt P17252). Particulars: at 0.1 µM.
Test [5] has the same target. As to conditions: at 1 µM.
Test [6] concerns the target Protein kinase C beta type (Homo sapiens) (UniProt P05771). As to conditions: at 0.1 µM.
The target is the same in test [7]. Particulars: at 1 µM.
Test [8] deals with Protein kinase C eta type (Homo sapiens) (UniProt P24723). Particulars: at 0.1 µM.
Protein kinase C eta type (Homo sapiens), sequence (P24723 whole entry): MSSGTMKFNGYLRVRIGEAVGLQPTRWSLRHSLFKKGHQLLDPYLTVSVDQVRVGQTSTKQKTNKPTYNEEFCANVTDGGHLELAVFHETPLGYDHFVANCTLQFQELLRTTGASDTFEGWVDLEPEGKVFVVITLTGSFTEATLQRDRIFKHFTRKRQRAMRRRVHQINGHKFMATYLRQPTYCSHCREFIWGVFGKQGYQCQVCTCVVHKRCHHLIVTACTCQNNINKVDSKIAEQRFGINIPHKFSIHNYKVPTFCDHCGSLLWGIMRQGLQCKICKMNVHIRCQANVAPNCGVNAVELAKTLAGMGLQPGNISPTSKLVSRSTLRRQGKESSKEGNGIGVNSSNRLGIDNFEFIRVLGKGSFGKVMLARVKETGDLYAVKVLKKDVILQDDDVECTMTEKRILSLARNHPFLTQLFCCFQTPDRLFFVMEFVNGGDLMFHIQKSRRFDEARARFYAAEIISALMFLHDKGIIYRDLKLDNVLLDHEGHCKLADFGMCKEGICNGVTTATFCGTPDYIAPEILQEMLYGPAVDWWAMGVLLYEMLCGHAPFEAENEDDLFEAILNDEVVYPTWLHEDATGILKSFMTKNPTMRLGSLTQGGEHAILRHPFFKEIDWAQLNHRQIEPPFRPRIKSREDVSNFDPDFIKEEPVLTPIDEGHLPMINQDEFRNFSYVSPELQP
Test [9] shares this target. As to conditions: at 1 µM.
Test [10] concerns the target Protein kinase C gamma type (Homo sapiens) (UniProt P05129). As to conditions: at 0.1 µM.
For test [11] the target is unchanged. Particulars: at 1 µM.
Test [12] has as its target T2, Protein kinase C iota type (Homo sapiens) (UniProt P41743).
T2 sequence (whole entry): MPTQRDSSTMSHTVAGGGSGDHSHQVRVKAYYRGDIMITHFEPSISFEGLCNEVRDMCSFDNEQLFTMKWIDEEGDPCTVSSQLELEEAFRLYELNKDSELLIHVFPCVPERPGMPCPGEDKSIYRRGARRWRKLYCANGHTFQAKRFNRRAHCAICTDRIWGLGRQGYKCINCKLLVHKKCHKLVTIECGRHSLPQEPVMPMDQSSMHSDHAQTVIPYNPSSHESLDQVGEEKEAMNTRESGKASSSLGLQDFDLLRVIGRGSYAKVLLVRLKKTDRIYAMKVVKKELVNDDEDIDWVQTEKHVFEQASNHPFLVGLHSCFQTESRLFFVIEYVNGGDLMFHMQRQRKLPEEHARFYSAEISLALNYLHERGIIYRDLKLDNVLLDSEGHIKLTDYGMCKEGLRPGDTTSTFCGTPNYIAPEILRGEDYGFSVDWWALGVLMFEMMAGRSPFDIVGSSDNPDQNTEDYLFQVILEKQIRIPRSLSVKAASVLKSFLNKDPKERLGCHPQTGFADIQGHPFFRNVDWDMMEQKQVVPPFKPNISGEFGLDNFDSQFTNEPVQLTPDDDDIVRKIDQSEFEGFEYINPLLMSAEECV
Particulars: at 0.1 µM.

Test [13] concerns the target T2, Protein kinase C iota type (Homo sapiens). As to conditions: at 1 µM.
In test [14] the target is Protein kinase C theta type (Homo sapiens) (UniProt Q04759). Particulars: at 0.1 µM.
Protein kinase C theta type (Homo sapiens), sequence (Q04759 whole entry, looked up): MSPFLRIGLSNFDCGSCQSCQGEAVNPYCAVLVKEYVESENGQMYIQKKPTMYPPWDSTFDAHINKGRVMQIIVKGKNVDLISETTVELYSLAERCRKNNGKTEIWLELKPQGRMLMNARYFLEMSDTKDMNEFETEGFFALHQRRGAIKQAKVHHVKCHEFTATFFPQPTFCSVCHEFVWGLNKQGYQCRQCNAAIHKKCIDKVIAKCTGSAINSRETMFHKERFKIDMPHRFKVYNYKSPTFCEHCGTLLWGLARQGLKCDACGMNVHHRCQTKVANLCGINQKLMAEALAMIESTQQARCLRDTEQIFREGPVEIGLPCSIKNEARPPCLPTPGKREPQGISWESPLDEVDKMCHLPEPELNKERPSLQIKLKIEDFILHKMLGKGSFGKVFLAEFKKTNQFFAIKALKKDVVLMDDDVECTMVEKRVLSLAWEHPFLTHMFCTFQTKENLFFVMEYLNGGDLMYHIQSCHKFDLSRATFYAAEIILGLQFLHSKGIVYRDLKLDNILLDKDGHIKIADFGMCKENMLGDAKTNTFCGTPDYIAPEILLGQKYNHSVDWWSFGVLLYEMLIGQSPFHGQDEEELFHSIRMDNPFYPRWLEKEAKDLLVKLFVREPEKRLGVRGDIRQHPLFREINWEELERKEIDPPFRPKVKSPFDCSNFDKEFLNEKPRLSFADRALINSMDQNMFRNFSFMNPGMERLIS
Test [15] shares this target. As to conditions: at 1 µM.
Test [16] concerns the target Protein kinase C beta type (Homo sapiens) (UniProt P05771). As to conditions: at 0.1 µM. The source holds these as a separate data set.
Test [17] shares this target. Particulars: at 1 µM. The source holds these as a separate data set.
Test [18] has as its target T3, Serine/threonine-protein kinase D1 (Homo sapiens) (UniProt Q15139).
T3 sequence (whole entry): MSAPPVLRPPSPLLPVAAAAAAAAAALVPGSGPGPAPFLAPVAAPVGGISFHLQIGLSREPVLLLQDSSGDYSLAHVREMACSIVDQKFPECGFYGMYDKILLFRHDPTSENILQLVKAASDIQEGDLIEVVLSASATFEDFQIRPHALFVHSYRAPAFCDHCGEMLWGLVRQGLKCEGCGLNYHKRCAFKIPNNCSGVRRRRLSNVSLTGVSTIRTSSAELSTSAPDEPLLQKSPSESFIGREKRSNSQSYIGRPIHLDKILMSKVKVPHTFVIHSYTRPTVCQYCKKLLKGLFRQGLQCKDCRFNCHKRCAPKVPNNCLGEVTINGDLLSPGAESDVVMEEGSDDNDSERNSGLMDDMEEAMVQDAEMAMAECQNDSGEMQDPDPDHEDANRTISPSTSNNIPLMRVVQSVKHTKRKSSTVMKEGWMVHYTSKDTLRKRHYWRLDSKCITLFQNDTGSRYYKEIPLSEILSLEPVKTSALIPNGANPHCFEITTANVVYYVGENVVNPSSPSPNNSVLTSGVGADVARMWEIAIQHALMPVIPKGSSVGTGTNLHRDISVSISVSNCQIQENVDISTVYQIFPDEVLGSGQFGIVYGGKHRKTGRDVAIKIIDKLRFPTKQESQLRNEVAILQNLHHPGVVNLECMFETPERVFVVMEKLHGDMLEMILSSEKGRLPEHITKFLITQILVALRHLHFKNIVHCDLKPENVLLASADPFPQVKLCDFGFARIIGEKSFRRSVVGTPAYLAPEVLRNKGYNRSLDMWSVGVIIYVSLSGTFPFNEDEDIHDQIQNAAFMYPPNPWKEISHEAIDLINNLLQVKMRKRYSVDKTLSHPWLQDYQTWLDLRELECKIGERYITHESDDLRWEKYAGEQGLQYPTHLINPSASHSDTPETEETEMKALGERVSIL
Particulars: at 0.1 µM.

Test [19] has as its target T3, Serine/threonine-protein kinase D1 (Homo sapiens). Particulars: at 1 µM.
Test [20] addresses T4, Serine/threonine-protein kinase D2 (Homo sapiens) (UniProt Q9BZL6).
T4 sequence (whole entry): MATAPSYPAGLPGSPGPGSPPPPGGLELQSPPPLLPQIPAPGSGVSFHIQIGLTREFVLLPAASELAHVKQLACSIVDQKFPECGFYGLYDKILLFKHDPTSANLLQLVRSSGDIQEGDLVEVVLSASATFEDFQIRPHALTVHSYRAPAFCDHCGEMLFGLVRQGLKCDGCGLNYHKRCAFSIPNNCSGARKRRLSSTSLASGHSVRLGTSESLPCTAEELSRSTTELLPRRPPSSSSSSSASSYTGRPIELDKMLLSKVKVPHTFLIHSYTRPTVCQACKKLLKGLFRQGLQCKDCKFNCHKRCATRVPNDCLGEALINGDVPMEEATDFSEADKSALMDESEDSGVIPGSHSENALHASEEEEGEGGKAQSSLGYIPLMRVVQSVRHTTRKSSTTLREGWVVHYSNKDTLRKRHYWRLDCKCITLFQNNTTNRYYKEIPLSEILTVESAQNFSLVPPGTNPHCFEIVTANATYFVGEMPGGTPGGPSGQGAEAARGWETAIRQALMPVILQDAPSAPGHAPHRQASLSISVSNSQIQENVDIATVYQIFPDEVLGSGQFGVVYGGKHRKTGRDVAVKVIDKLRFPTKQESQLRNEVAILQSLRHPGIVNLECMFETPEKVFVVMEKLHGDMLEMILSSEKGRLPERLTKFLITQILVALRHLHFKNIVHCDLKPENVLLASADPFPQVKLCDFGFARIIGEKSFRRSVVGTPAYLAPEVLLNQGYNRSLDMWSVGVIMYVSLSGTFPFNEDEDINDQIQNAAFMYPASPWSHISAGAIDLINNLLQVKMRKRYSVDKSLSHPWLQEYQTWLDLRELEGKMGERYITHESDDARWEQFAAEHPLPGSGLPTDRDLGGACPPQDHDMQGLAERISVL
As to conditions: at 0.1 µM.

Protein kinase C beta type (Homo sapiens), sequence (P05771 2-671 limits assumed): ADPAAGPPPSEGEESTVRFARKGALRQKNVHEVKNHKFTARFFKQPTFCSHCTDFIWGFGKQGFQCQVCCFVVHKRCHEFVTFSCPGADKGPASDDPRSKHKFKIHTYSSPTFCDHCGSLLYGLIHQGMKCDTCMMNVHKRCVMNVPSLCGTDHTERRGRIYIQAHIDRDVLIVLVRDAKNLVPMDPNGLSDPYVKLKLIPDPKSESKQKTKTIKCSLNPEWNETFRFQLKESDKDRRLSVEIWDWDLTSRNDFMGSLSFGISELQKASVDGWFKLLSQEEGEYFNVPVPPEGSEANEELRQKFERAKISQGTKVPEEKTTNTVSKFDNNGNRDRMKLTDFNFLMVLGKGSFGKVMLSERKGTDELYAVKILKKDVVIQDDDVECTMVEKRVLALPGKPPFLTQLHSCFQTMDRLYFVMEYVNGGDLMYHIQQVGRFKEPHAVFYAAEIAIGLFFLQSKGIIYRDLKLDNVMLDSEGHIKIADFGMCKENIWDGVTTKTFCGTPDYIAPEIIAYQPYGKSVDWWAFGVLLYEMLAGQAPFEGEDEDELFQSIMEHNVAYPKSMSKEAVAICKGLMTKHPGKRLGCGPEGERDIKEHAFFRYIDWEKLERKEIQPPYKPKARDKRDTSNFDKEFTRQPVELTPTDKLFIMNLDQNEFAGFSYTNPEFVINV

By inhibition is commonly meant the drop in the measured response relative to a control, in per cent. Regarding `COc1ccccc1Nc1ncc(-c2ccccc2)o1`, the inhibition in test [1] was 7.73%; in test [2], 1.58%; in test [3], 3.65%; in test [4], 0.95%; in test [5], 1.01%; in test [6] it was 1.34%. Besides, the inhibition is -6.48% in test [7]; 7.06% in test [8]; 7.33% in test [9]; -0.19% in [10]; 3.53% in test [11]; 3.88% in test [12]. Also, the inhibition is 3.75% in test [13]; 3.4% in test [14]; 3.02% in test [15]; 1.12% in test [16]; 1.8% in [17]; 4.01% in [18]. Moreover, the inhibition in test [19] was 5.46%; in test [20], 3.84%.
In the case of `COc1ccc2cc(-c3c(-c4ccncc4)nc(-c4ccc([S+](C)[O-])cc4)n3C)ccc2c1` (stereo not given), the inhibition stood at 0.4% in test [1]; 1.97% in test [2]; 9.5% in test [3]; 0.25% in [4]; 0.94% in test [5]; 0.88% in [6]. In addition, the inhibition in test [7] was 7.1%; in test [8], 2.61%; in test [9], -1.46%; in [10], 1.09%; in [11], 0.94%; in [12], 0.48%. The inhibition in test [13] came out at 2.02%; in [14], 1.01%; in [15], 0.27%; in test [16], 0.67%; in test [17] it was 3.79%; in test [18], 2.99%. Also, the inhibition in [19] was 5.01%; in [20] it was 3.94%.
As to `COc1cc2ncn(-c3cc(OCc4ccccc4C(F)(F)F)c(C(N)=O)s3)c2cc1OC`, the inhibition is 0.58% in [1]; -1.97% in test [2]; -1.35% in test [3]; -3.16% in test [4]; -2.48% in test [5]; 0.23% in test [6]. Moreover, the inhibition was 0.89% in test [7]; 5.48% in test [8]; 5.95% in [9]; -1.78% in test [10]; 0.51% in [11]; 3.36% in test [12]. Also, the inhibition in test [13] is 3.32%; in test [14] it was 2.16%; in test [15], 3.1%; in test [16], 1.23%; in [17], 2%; in test [18], 0.73%. Also, the values for the inhibition in test [19] and in [20] were 0.99% and 1.16%, respectively.
For the compound `N#Cc1c(NC(=O)c2cccc3ccccc23)sc2c1CCCC2`, the inhibition in test [1] turned out to be 1.52%; in test [2], 1.59%; in [3], 1.98%; in test [4] it was 0.26%; in [5], 1.22%; in test [6], 1.24%. Besides, the inhibition in test [7] is -1.28%; in test [8], 3.52%; in test [9] it was 3.65%; in [10], 2.48%; in test [11] it was 0.67%; in [12], 1.98%. For the same compound, the inhibition worked out at 2.38% in test [13]; 1.69% in [14]; 0.74% in [15]; 2.18% in [16]; 2.04% in test [17]; 4.23% in test [18]. For the same compound, the inhibition in test [19] came out at 4.24%; in test [20], 2.17%.
`CC1=C(C(=O)Nc2ccc3[nH]ncc3c2)C(c2ccc(F)cc2)NC(=O)N1` (stereo not given): the inhibition in test [1] was 0.63%; in [2], 3.81%; in test [3], 30.4%; in test [4], 0.69%; in test [5], 0.39%; in [6], -0.65%. Also, the inhibition in [7] amounted to 1.36%; in test [8] it was 3.55%; in test [9], 10.8%; in [10], 0.38%; in [11], 2.9%; in [12], 1.83%. The inhibition in test [13] came out at 1.22%; in test [14], 1.63%; in test [15] it was 3.15%; in test [16], 1.62%; in test [17], 1.76%; in [18], 3.15%. For the same compound, the inhibition in test [19] came to 8.16%; in [20] it was 3.76%.
In the case of `COc1ccc(-c2nn3ncccc3c2-c2ccnc(Nc3ccc(Cl)c(C(F)(F)F)c3)n2)cc1`, the inhibition in [1] is 0.17%; in [2], 1.59%; in [3], 1.26%; in [4] it was 0.22%; in [5], -0.2%; in [6] it was 0.17%. In addition, the inhibition was 3.13% in [7]; 2.79% in test [8]; 2.3% in test [9]; 1.74% in [10]; -0.57% in test [11]; 0.28% in test [12]. Moreover, the inhibition was -1.6% in test [13]; 1.56% in test [14]; 2.55% in test [15]; 0.91% in test [16]; 0.81% in [17]; 2.22% in test [18]. For the same compound, the inhibition in test [19] was found to be 3.95%; in [20], 2.47%.
